High-throughput results deposited in PubChem BioAssay by National Center for Advancing Translational Sciences (NCATS).
Rows were chosen to be rich in hits. Some 3.8% of all compounds tested hit in one or more screens of this group.
Nrf2 block = Nrf2 pathway inhibition; A549 ARE-Fluc reporter, luciferase luminescence, 18-24 h; Potency, µM (top dose mostly 46 µM), for the others: at the highest dose activity change, negative = inhibition, hits mostly inhibitors; actives 2.1% (n = 360,000); AID 504444; further: on the % scale 0 is the no-effect control and ±100 the full control effect; nearly all actives have a fitted effect of over 60% in size
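Concentration-response testing used A549 ARE_Fluc cells at 5000 cells/well. Following an 18-24 h compound incubation, viability was read by fluorescence (Ex 405/Em 525) and luciferase output by luminescence.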
IDH1 R132H inh = blocks human mutant IDH1 R132H enzyme; O75874; IDH1-R132H enzyme, NADPH consumption, diaphorase/resazurin fluorescence; Potency, µM (highest dose often 76.6 µM), for the others: at the highest dose activity change, negative = inhibition, usual class: inhibitors; actives 0.093% (n = 390,000); AID 602179; further: on the % scale 0 is the no-effect control and ±100 the full control effect; nearly all actives have a fitted effect of over 65% in size
Target sequence (O75874 whole entry R132H, stated change not applied): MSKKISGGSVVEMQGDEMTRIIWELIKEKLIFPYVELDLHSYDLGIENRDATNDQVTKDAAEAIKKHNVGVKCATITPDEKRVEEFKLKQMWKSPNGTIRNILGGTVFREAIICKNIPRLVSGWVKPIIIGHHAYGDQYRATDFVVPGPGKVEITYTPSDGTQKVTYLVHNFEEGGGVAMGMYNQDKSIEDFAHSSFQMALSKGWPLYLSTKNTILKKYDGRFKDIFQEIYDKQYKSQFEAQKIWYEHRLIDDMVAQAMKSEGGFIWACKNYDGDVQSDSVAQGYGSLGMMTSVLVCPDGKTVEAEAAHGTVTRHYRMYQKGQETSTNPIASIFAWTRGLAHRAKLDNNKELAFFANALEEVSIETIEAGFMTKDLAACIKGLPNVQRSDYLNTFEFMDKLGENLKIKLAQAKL
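IDH1-R132H (0.5 ug/mL dispensed) in pH 7.5 Tris buffer was preincubated 30 min with compound, then given a substrate mix of 0.016 mM NADPH and 2 mM alpha-KG for 80 min at room temperature; remaining NADPH was read by diaphorase/resazurin fluorescence.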
ELG1 DNA repair = inhibitors of ELG1-dependent DNA repair in HEK293T cells | HEK293T ELG1-luciferase reporter, luminescence, 16 h; DNA damage induced by 5-fluorouridine | Potency, µM (doses to about 46.1 µM), inactives show top-dose activity change, negative = inhibition, usual class: inhibitors | AID 504467 | actives 2.3% (n = 330,000); further: on the % scale 0 is the no-effect control and ±100 the full control effect; nearly all actives have a fitted effect of over 55% in size
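DMSO vehicle served as the neutral condition. Each well held 2,000 cells given 5-fluorouridine plus compound; after 16 hr at 37 °C/5% CO2, ONE-Glo was added and luciferase measured 30 min later.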
A549 tox = counter-screen for Nrf2 inhibitors: cytotoxicity in A549 cells. actives 0.16% (n = 390,000). Potency, µM (doses to about 46 µM), without a hit: top-dose activity change, negative = cytotoxicity, hits mostly inhibitors. A549 ARE-Fluc cells, CellTiter-Fluor viability, 18-24 h; further: on the % scale 0 is the no-effect control and ±100 the full control effect
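Cytotoxicity counterscreen: CellTiter-Fluor fluorescence was measured in A549 ARE_Fluc cells after 18-24 h of compound exposure in a concentration series. The subsequent BugLite luminescent read reports ARE-luciferase activity.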
Nrf2 ARE act = Nrf2 pathway activation; AREc32 ARE-luciferase reporter (MCF7-derived line), luminescence, 24 h; Potency, µM (doses to about 46.1 µM), without a hit: top-dose activation, hits mostly activators; actives 0.31% (n = 410,000); AID 624171; further: % of control where 0% means no effect; nearly all actives have a fitted effect of over 65% in size
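For detection, Steady-Glo was added and plates sat 30 min at RT; before that, AREc32_Fluc cells grown overnight in OPTI-MEM/5% FBS had been treated with 23 nL compound for 24 hr at 37 deg C.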
The depositor's hits bear a star; ? = inconclusive; / = no result given; [ ] = another dose, or the depositor's remark. The call rests on the fitted dose curve; in most records, active means well fitted curve in the direction sought with a large enough effect; inconclusive means small, poorly fitted or top-dose-only effect, or another doubt; inactive means no such curve, though single readings can be large; an effect the other way counts as inactive or inconclusive. Potency means the concentration at half of the fitted maximal effect.

SMILES	Nrf2 block	IDH1 R132H inh	ELG1 DNA repair	A549 tox	Nrf2 ARE act
CCN(C(=O)CSc1ncnc2sc(C)c(C)c12)C1CCS(=O)(=O)C1 (stereo not drawn)	13µM*	-4%	?	-1%	0%
COc1ccc(CNC(=O)C[C@H]2C[C@H](C(=O)N(C(C)C)C(C)C)[C@@]3(C)c4[nH]c5ccc(Cl)cc5c4CCN3C2=O)cc1OC	?	-2%	?	-27%	8%
CCc1ccccc1NC(=O)c1ccc2[nH]c(C)c(C)c2c1	?	20%	/	15%	5%
CCS(=O)(=O)c1ccc(O)c(NC(=O)Nc2ccccc2)c1	5%	3%	14%	18%[1.84 µM]	2%
Cc1nn(-c2ccccc2)c(Cl)c1/C=N/NC(=O)c1cccc(S(=O)(=O)N2CCCC2)c1	-25%	3%	13µM*	10%	0%
COc1cc(/C=C/C(=O)Nc2cccc(S(=O)(=O)N3CCOCC3)c2)ccc1OCC#N	15µM*	16%	?	-9%	0%
CCCCCCN1Cc2ccccc2C1	/	-3%	-1%	-6%	0%
Cc1cccc(C(=O)N2N=C(c3ccc(NS(C)(=O)=O)cc3)CC2c2cccs2)c1 (stereo not drawn)	23µM*	-11%	?	-19%	3%
N#Cc1ccc(NC(=O)c2ccc3c(c2)nnn3C2CCCC2)cc1	?	17%	/	13%	0%
CCOCCCNC(=O)C(c1ccc(Cl)cc1)N(Cc1ccc2c(c1)OCO2)C(=O)c1ccccc1O (stereo not drawn)	6%[9.27 µM]	2%	/	-16%	1%
Cc1ccc(-c2ccc(=O)n(Cc3cccc(Br)c3)n2)cc1	-8%	-1%	0%	3%	9%
Cc1ccc(C(=O)NNC(=S)NC(=O)c2ccc(Cl)cc2)cc1	16µM*	-7%	0%	?	-1%
Cc1ccc(NC(=O)c2c(C)nc3sc(C(=O)NC4CCCC4)c(N)c3c2-c2ccco2)c(C)c1	7%	4%	20%	-4%	-1%
N#Cc1c(N2CCN(C(=O)c3ccccc3)CC2)nc(-c2ccccc2)c2c1CCCC2	-66%	4%	?	?	3%
Nc1ccccc1OC1=NS(=O)(=O)c2ccccc21	16%	/	/	-1%	/
Cc1nc(N2CCN(c3ccccn3)CC2)c2c(C)c(C(=O)Nc3ccccc3F)sc2n1	16µM*	0%	9.2µM*	-16%	0%
CCOc1ccc(N(CC(=O)Nc2ccccc2CC)S(=O)(=O)c2c(C)noc2C)cc1	6%	9%	/	-7%	-1%
CC1=C(c2ccc(C)cc2)S(=O)(=O)N(Cc2ccc(C(=O)NCc3ccccc3)cc2)C1=O	?	-6%	/	-1%	0%
CCOC(=O)c1oc2ccc(S(=O)(=O)Nc3ccc4c(c3)n(C)c(=O)n4C)cc2c1C	21µM*	5%	0%	-5%	8%
O=C(NC(=S)Nc1cc(Cl)ccc1Cl)c1ccco1	/	17%	/	/	11µM*
COc1ccc(NC(=O)CC2C(=O)N(c3ccc(F)cc3)C(=O)N2Cc2ccc3c(c2)OCO3)cc1 (stereo not drawn)	3%	0%	/	2%	1%
Cc1ccc(CNC(=O)c2ccc3c(=O)c(O)c(-c4ccc(C)cc4)[nH]c3c2)cc1	21µM*	-23%	-29%	?	7%
COc1cccc(N2CCN(c3ncnc4c3[nH]c3ccccc34)CC2C)c1 (stereo not drawn)	/	/	4.6µM*	/	/
Cc1cc(C)cc(N/C(N)=N/c2nc(C)cc(C)n2)c1	6%	-1%	15µM*	-4%	-1%
O=S(=O)(NC[C@@H]1CCC[C@H](CNS(=O)(=O)c2c(F)cccc2F)C1)c1ccc2c(c1)OCCO2	?	/	/	-12%	/
CCC(=O)N1CCc2cc(S(=O)(=O)NCCC(=O)N3CCN(c4cccc(C)c4)C(C)C3)ccc21 (stereo not drawn)	18µM*	1%	?	2%	1%
C[C@]12c3[nH]c4ccccc4c3CCN1C(=O)C(CC(=O)NCC13CC4CC(CC(C4)C1)C3)C[C@@H]2C(=O)N1CCCCC1 (stereo partly drawn)	16µM*	-6%	?	-13%	-1%
CCN=C1S/C(=C\c2cc(OCC)c(O)cc2Br)C(=O)N1CC	11%	5%	18µM*	-7%	3%
